Inconclusive results are not listed. Where a call stands in place of a potency, no number is given. Active and inactive are the calls of the source. Calls follow the shape of the dose curve; as a rule, active = well fitted activation curve with a large enough effect; inconclusive = small, poorly fitted or top-dose-only effect; inactive = flat fitted curve, though single readings scatter.
Potency is read from the fitted curve at half-maximal effect.

Sequence of Cellular tumor antigen p53 (Homo sapiens) (P04637 whole entry, looked up): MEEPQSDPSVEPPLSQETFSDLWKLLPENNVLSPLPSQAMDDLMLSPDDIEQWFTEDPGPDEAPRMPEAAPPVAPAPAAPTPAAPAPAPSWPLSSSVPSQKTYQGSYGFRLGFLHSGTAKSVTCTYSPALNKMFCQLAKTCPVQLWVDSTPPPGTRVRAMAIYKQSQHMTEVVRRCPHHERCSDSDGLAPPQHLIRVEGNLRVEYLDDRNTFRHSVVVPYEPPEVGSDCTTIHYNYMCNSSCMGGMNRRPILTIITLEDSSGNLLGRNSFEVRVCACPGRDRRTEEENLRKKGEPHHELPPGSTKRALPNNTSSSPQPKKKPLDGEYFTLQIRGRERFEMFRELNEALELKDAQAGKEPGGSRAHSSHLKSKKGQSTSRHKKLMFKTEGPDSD

The target of the assay is Cellular tumor antigen p53 (Homo sapiens) (UniProt P04637). In words: Primary qHTS for small molecule compounds that upregulate eGFP-tagged delta133p53alpha (in C-terminal) cells. (AID 2060324). Particulars: NCI-H358 delta133p53alpha-eGFP (C-terminal tag), GFP fluorescence imaging, 24 h; series mostly up to 57.5 µM. From the text:
Assay Development and Screening Technology
National Center for Advancing Translational Sciences (NCATS),
National Institute of Health (NIH), Rockville, Maryland
Cellular senescence (CS) is one of the hallmarks of aging and age-related diseases. Senescent cells are characterized by an irreversible growth arrest, an increase in senescence-associated beta-galactosidase (SA-beta-gal) activity and p16INK4a expression, an activation of the DNA damage response pathways, and the emergence of a senescence-associated secretory phenotype (SASP).
Delta133p53alpha, a human/primate-specific p53 protein isoform, delays or inhibits the induction of CS and SASP in various types of human cells, including progeria-derived fibroblasts, primary normal astrocytes, and CD8+ T lymphocytes. Induction of delta133p53alpha with small molecule compounds may provide therapeutic opportunities for inhibition of senescence/SASP-associated pathologies in progeria syndromes, astrocyte-mediated neuroprotection in neurodegenerative diseases, and possibly prevention and treatment of a wider range of senescence- and aging-associated diseases.
Here we report the development and validation of a cell-based quantitative high throughput screening (qHTS) assay in 1,536-well format. This qHTS assay uses the NCI-H358 cell line with doxycycline-inducible expression of enhanced green fluorescent protein (eGFP)-tagged delta133p53alpha, which allows efficient and highly quantitative measurement of the protein levels.
PROTOCOL TABLE (as described by Inglese J, Shamu CE and Guy RK. 2007)
SEQUENCE No. (e.g., 1, 2, 3, etc.); […] (e.g., Cells, Incubation, Reagent, etc.); VALUE; DESCRIPTION.
1; Cells; 4uL; 800 doxycycline treated cells / well in doxycycline-free media, 1536-well black, clear-bottom low base Aurora microplates.
2; Compounds; 23 nL; Kalypsis pin tool (Wako) equipped with 1536-well pin heads, 5-azacytidine positive control.
3; Incubation; 24 hr; 37C, 5% CO2; 95% relative humidity.
4; Aspiration; 1x; BioTek EL406 washer dispenser (Agilent).
5; Fixing; 3.5% paraformaldehyde, BioTek EL406 washer dispenser (Agilent).
6; Washing; 1x PBS; BioTek EL406 washer dispenser (Agilent).
7; Nuclei staining; 1:1000 dilution of Hoechst 33342 (Thermofisher), BioTek EL406 washer dispenser (Agilent).
8; Incubation; 20 min; in the dark at room temperature.
9; Washing; 2x, 1x PBS (ThermoFisher), BioTek EL406 washer dispenser (Agilent).
10; Reagent; 10 uL; 1x PBS per well, sealed with clear adhesive tape.
11; Detection; Fluorescence, Acumen eX3 laser scanning cytometer (STP Labtech), GFP filters […].
NOTES (numbers refer to sequence numbers above).
1. NCI-H358 cells expressing eGFP-tagged delta133p53alpha were grown in T75 culture flasks and treated with doxycycline for 24h, at 10 ng/ml for eGFP-D133p53a cells (N-terminal cell) and 100 ng/ml for D133p53a-eGFP cells (C-terminal cells). Cells were trypsinized, counted using a Counted 3 Automated Cell Counter (Thermo Fisher), and diluted to a concentration of 200,000 cells/ml. A Multidrop Combi Reagent Dispenser (ThermoFisher) was used to dispense 800 cells/well in […] of doxycycline-free media, into 1536-well black/clear bottom low base plates (AuroraMicroplates).
2. After plating cells, 23 nl of compound library, DMSO vehicle control or positive control (5-azacytidine) were transferred by Pin Tool (Wako). The plate map layout was the same for each plate: (column 1) non-doxycycline treated cells + DMSO vehicle control; (column 2) doxycycline treated cells + DMSO vehicle control baseline; (column 3) doxycycline treated cells + positive control 57.5 uM final concentration 5-azacytidine; (column 4) doxycycline treated cells + serial dilution of 5-azacytidine, 16-point 1:2 titration spanning 1.8 nM to […] final concentration; (columns 5-48) doxycycline treated cells + titration of library compounds.
3. Cells were incubated at 37 °C, 5 % CO2, 95% RH with breathable metal lid for 24h.
4-10. […] […]
Consider `O=c1[nH]c2ccccc2n1CCCN1CCC(n2c(=O)[nH]c3cc(Cl)ccc32)CC1`, for which the Potency result is “inactive”.
Consider `CC[C@@H](C(N)=O)N1CCCC1=O`, for which the Potency result is “inactive”.
Next, `CC[C@@H](CO)NC(=O)[C@@H]1C=C2c3cccc4[nH]cc(c34)C[C@H]2N(C)C1`: “inactive”; `N#C/C(=C/c1ccc(O)c(O)c1)C(N)=S`: “inactive”.
On to `Cc1nccc2c1[nH]c1ccccc12`, for which the Potency result was “inactive”.
The entry for `CCCCc1ccc(C(=O)O)nc1` is “inactive”; for `NCCc1ccc(S(=O)(=O)F)cc1` it is “inactive”; for `O=c1[nH]oc2c1CCNC2` it is “inactive”.
The figure for `CCn1cnc2c(Nc3cccc(Cl)c3)nc(N[C@@H]3CCCC[C@@H]3N)nc21` is 5.36 µM (active); for `NCC(CP(=O)(O)O)c1ccc(Cl)cc1` (stereo not given) it is “inactive”; for `CC(C)NP(=O)(NC(C)C)OP(=O)(NC(C)C)NC(C)C` it is “inactive”.
Next, `NC(CP(=O)(O)O)C(=O)O` (stereo not given): “inactive”; `CCCCCN(C)CCC(O)(P(=O)(O)O)P(=O)(O)O`: “inactive”.
For the compound `O=C1/C(=C/c2ccccc2)C[C@@]2(O)[C@H]3Cc4ccc(O)c5c4[C@@]2(CCN3CC2CC2)[C@H]1O5`, the Potency is 21.3 µM (active).
As to `CC(C)c1cccc(C(C)C)c1O`, the Potency entry was “inactive”.
For `O=C(O)CC[N+](=O)[O-]`, the Potency entry was “inactive”.
Take `CC(N)[C@H](O)c1ccc(O)c(O)c1` (stereo not given in full): the Potency result is “inactive”.
Next, `C=CCN1CC[C@]23CCCCC2[C@H]1Cc1ccc(O)cc13` (stereo not given in full): “inactive”.
Next, `CCCN(CCC)C1CCc2cccc(O)c2C1` (stereo not given): “inactive”; `CC(=O)[C@H]1CC[C@H]2[C@@H]3CC[C@H]4C[C@H](O)CC[C@]4(C)[C@H]3C(=O)C[C@]12C`: “inactive”; `CN1CC[C@@]2(C)c3cc(O)ccc3N(C)C12` (stereo not given in full): “inactive”.
On to `CCCN(CCC)[C@@H]1CCc2cccc(O)c2C1`, for which the Potency entry was “inactive”.
In the case of `CN1CCC[C@@H]1Cc1c[nH]c2ccc(Nc3ncccc3[N+](=O)[O-])cc12`, the Potency entry is “inactive”.
With `CC(C)(C)NCC(O)c1ccccc1Cl` (stereo not given), the Potency result is “inactive”.
In the case of `CCCn1c(=O)c2[nH]c(C3CCCC3)nc2n(CCCOC(=O)c2ccc(S(=O)(=O)F)cc2)c1=O`, the Potency result was “inactive”.
With `NC(C(=O)O)c1cc(=O)[nH]o1` (stereo not given), the Potency entry was “inactive”.
For `Cc1cc([C@@H]2CCCN2C)on1`, the Potency entry is “inactive”.
Next, `CN1C2CCC1CC(OC(=O)c1cc(Cl)cc(Cl)c1)C2` (stereo not given): “inactive”; `NC(=O)COc1c(F)cc(SCCNS(=O)(=O)c2ccccc2)cc1F`: “inactive”; `CC(=O)[C@H]1CCC2C3CC[C@H]4C[C@H](O)CC[C@]4(C)C3CC[C@@]21C` (stereo not given in full): “inactive”.
Next, `COc1ccc2[nH]cc(CCN)c2c1`: “inactive”; `CNCCc1ccc(O)c(O)c1`: “inactive”.
Next, `C[N+]1(C)CCOC(O)(c2ccc(-c3ccc(C4(O)C[N+](C)(C)CCO4)cc3)cc2)C1` (stereo not given): “inactive”.
Regarding `CC(O)(CS(=O)(=O)c1ccc(F)cc1)C(=O)Nc1ccc(C#N)c(C(F)(F)F)c1` (stereo not given), the Potency result is “inactive”.
Next, `O=C(O)c1nn(Cc2ccc(Cl)cc2Cl)c2ccccc12`: “inactive”; `COC(=O)[C@@H](N)CCCN=C(N)N[N+](=O)[O-]`: “inactive”.
For `NC(=O)c1cc(N2CC2)c([N+](=O)[O-])cc1[N+](=O)[O-]`, the Potency entry is “inactive”.
As for `Cc1o[nH]c(=O)c1CC(N)C(=O)O` (stereo not given), the Potency result was “inactive”.
Next, `OCc1cnc[nH]1`: “inactive”; `COc1ccccc1N1CCNCC1`: “inactive”.

The values above are taken from PubChem BioAssay (NCATS).
